Measured values taken from PubChem BioAssay AID606 (Columbia University Molecular Screening Center, 2007).
Out of some 52,000 compounds screened, fewer than 10 were called active.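 How the source made its calls: active means IC50 under 40 µM in the dose-response test; inactive means IC50 of 40 µM or more, or never dose-tested.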 A selection follows.

The molecules below were run against Tyrosine-protein phosphatase non-receptor type 22 (Homo sapiens) (UniProt Q9Y2R2) (assay: inhibition of human PTPN22 tyrosine phosphatase – biochemical, DiFMUP fluorescence, recombinant catalytic domain, 10 µM, primary screen (AID 606)). Conditions: recombinant LYP catalytic domain, at 10 µM, active compounds read high.
Chain of Tyrosine-protein phosphatase non-receptor type 22 (Homo sapiens) (Q9Y2R2 whole entry, looked up, the tested form may be a part): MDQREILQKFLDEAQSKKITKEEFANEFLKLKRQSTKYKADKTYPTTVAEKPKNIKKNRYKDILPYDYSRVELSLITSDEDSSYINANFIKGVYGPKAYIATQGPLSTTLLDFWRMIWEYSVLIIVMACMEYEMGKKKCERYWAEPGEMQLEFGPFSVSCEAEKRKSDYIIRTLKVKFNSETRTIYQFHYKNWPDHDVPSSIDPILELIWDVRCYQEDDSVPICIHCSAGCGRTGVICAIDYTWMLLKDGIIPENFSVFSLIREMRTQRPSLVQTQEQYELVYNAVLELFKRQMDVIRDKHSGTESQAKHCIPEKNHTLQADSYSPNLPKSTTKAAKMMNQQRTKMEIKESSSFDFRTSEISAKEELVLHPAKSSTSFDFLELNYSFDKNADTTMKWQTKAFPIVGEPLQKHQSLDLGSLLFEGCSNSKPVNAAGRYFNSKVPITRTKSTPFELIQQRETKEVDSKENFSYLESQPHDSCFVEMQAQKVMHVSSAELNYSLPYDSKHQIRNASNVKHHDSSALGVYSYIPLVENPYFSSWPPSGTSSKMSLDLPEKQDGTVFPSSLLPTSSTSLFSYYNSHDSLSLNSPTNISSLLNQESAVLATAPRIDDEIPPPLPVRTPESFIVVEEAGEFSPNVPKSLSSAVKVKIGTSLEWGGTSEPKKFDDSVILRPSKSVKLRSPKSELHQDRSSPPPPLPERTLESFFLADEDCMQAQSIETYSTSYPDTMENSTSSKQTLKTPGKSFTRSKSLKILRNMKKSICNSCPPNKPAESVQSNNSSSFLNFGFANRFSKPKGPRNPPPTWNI
With `COCC(C)n1c(C)cc(C(=O)COC(=O)c2ccc3ncsc3c2)c1C` (centres undefined) the inhibition was -12.6% (inactive).
With `CCCn1cnc2cc(NCc3ccccn3)ccc21` the inhibition was 6.61% (inactive).
In the case of `NC(=O)c1ccccc1NC(=O)CCCN1C(=O)CCC1=O`, the inhibition was 14.4% (inactive).
For `CCN(CC)c1ccc(C(=O)OCC(=O)N2CCN(c3ccccc3)CC2)cc1`, the inhibition was 0.55% (inactive).
In the case of `COc1ccc(N(CC(=O)Nc2ccc(OC)c(Cl)c2)S(=O)(=O)c2c(C)noc2C)cc1`, the inhibition was 6.18% (inactive).
`CCOC(=O)C1CCN(C(=O)COc2ccc(N(C)S(=O)(=O)c3cccs3)cc2)CC1` was tested, and the inhibition was 4.68% (inactive).
`CC1(C)Cc2c(C#N)c(NCCCO)nc(-c3ccccc3)c2CO1` was tested, and the inhibition was -2.42% (inactive).
For `CSc1nc(-c2ccco2)nn1S(=O)(=O)c1ccccc1`, the inhibition was -1.38% (inactive).
For `CCN(CC)Cc1cc2ccccc2c2c1COC2`, the inhibition was 0.09% (inactive).
For `c1ccc(CCNc2ncnc3c2nnn3Cc2ccccc2)cc1`, the inhibition was -4.3% (inactive).
In the case of `COc1cccc(OC)c1OCC(O)CN1CCN(c2ccccc2)CC1` (centres undefined), the inhibition was 2.34% (inactive).
For `CC#CCCCC(=O)Nc1cc(OC)nc(OC)n1`, the inhibition was 3% (inactive).
With `CN1C(=O)C(C(=O)NC(C)(C)C)C2c3ccccc3OC13CCCCC23` (centres undefined) the inhibition was -15% (inactive).
`CC(C)N(Cc1nc(-c2ccccc2)no1)S(=O)(=O)c1ccccc1` was tested, and the inhibition was 1.55% (inactive).
For `COc1cccc(NC(=O)c2ccc(CN3CCOCC3)cc2)c1`, the inhibition was 8.87% (inactive).
For `Cc1nc2nc(-c3cccnc3)nn2c(C)c1Cl`, the inhibition was 14.4% (inactive).
With `CCc1cc(C(=O)Nc2ccccc2)cs1` the inhibition was 0.95% (inactive).
With `CC(C)n1c(C(O)c2ccc3c(c2)OCO3)nc2ccccc21` (centres undefined) the inhibition was 5.85% (inactive).
`COc1cccc2cc(-c3cn4cccc(C)c4n3)c(=O)oc12` was tested, and the inhibition was -3.29% (inactive).
`CCCn1c(CN2CCCCC2CC)nc2c1c(=O)n(C)c(=O)n2C` (centres undefined) was tested, and the inhibition was -4.26% (inactive).
With `CC(=O)NC(CCS(C)(=O)=O)C(=O)Nc1ccccc1Cl` (centres undefined) the inhibition was 1.63% (inactive).
In the case of `CS(=O)(=O)N(CC(=O)Nc1ccc2c(c1)OCCO2)c1ccc2c(c1)OCO2`, the inhibition was 23.4% (inactive).
`COc1ccc(N2CCN(C(=O)C(Cc3ccccc3)n3cccc3)CC2)cc1` (centres undefined) was tested, and the inhibition was -12.6% (inactive).
With `CCN(CC)C(c1ccc(F)cc1)c1nnnn1C1CCCCC1` (centres undefined) the inhibition was 3.34% (inactive).
In the case of `NC(=O)NC(=O)COC(=O)CCCc1c[nH]c2ccccc12`, the inhibition was 1.43% (inactive).
`Cc1noc(NS(=O)(=O)c2ccc(NC(=O)CSc3ncccn3)cc2)c1C` was tested, and the inhibition was 11.6% (inactive).
For `COc1ccc(C(CNC(=O)c2cc(C)oc2C)N2CCOCC2)cc1` (centres undefined), the inhibition was 10.4% (inactive).
For `CC(C)(C)NC(=O)CN(C(=O)c1ccc(CN2CCOCC2)o1)c1ccc2c(c1)OCCO2`, the inhibition was -2.48% (inactive).
`N#CCCN(C(=O)c1ccco1)c1ccccc1` was tested, and the inhibition was 9.22% (inactive).
In the case of `Cc1ccc(NC(=O)c2ccc(S(=O)(=O)NCC3CCCO3)cc2)cc1` (centres undefined), the inhibition was 15.7% (inactive).
With `O=C(CN1CCN(S(=O)(=O)c2ccc(Br)cc2)CC1)Nc1ccc2c(c1)OCO2` the inhibition was 14.6% (inactive).
`O=C(NCC1CCCO1)[C@@H]1CSC2c3ccccc3C(=O)N21` (some centres undefined) was tested, and the inhibition was -1.83% (inactive).
For `O=C(CSc1nnc(-c2ccccn2)n1Cc1ccco1)c1ccc(-c2ccccc2)cc1`, the inhibition was -10.3% (inactive).
For `O=C(CCc1ccccc1)Nc1nnc(-c2cccs2)o1`, the inhibition was -13% (inactive).
With `COc1ccc(C(=O)N2CC(=O)N(CCc3ccccc3)C(=O)C2)cc1OC` the inhibition was 9.04% (inactive).
With `O=C(C1CCN(S(=O)(=O)N2CCOCC2)CC1)N1CCOCC1` the inhibition was 2.43% (inactive).
For `CC1CN(Cc2nc3c(c(=O)n(C)c(=O)n3C)n2CC(=O)c2ccccc2)CC(C)O1` (centres undefined), the inhibition was -0.17% (inactive).
`COc1ccc(-n2c(=O)[nH]cc(C(=O)N3CCCc4ccccc43)c2=O)cc1` was tested, and the inhibition was 2.14% (inactive).
In the case of `O=C(NCc1ccco1)C1CCN(S(=O)(=O)c2cccc3cccnc23)CC1`, the inhibition was 4.72% (inactive).
For `CCCCn1c2c(c(=O)n(C)c1=O)C(c1ccc(OC)cc1)N1CCCCCC1=N2` (centres undefined), the inhibition was -3.4% (inactive).
With `Cc1ccc(S(=O)(=O)NCCC(=O)NCc2ccccc2)cc1` the inhibition was 7.96% (inactive).
In the case of `CC1CCc2sc3nc(NCc4ccco4)n4ncnc4c3c2C1` (centres undefined), the inhibition was 2.11% (inactive).
For `C=CCn1c(NCCO)nc2sc3c(c2c1=O)CCC3`, the inhibition was 11.6% (inactive).
With `OCCn1nc2c3ccccc3nc-2n(-c2ccccc2)c1=S` the inhibition was 3.81% (inactive).
For `O=C(Nc1c(C(=O)N2CCOCC2)cnn1-c1ccccc1)c1ccccc1`, the inhibition was 1.38% (inactive).
With `COc1ccc2c(c1)C1(Nc3ccccc3-c3nc4ccccc4n31)C(=O)N2C` (centres undefined) the inhibition was 7.56% (inactive).
With `C1CCc2c(nnc3c2-c2nonc2CC3)C1` the inhibition was 11.1% (inactive).
`CSc1nc2c(c(=O)n1Cc1ccccc1)SC(C)C2` (centres undefined) was tested, and the inhibition was 0.73% (inactive).
With `Cn1c(SCC(=O)N2CCCCC2)nnc1-c1ccc(S(=O)(=O)N2CCOCC2)cc1` the inhibition was 13.4% (inactive).
`CC(C)(C)NC(=O)C(OC(=O)Cn1nnc(-c2ccc(F)cc2)n1)c1ccncc1` (centres undefined) was tested, and the inhibition was 1.61% (inactive).
`O=C(c1cc2ccccn2n1)N1CCN(c2ccccn2)CC1` was tested, and the inhibition was 7.66% (inactive).
In the case of `CN1C(=O)C(O)(CC(=O)c2ccccn2)c2cc(Br)ccc21` (centres undefined), the inhibition was 4.59% (inactive).
`COc1cc2ccccc2cc1C(=O)Nc1ccccc1N1CCN(S(C)(=O)=O)CC1` was tested, and the inhibition was 6.41% (inactive).
For `CC(=O)c1c(N2CCN(c3ccccc3)CC2)nc(=S)n(-c2ccccc2)c1C`, the inhibition was 3.4% (inactive).
For `Cn1c(CCNC(=O)c2cccs2)nnc1SCC(=O)N1CCN(c2ccccc2)CC1`, the inhibition was 6.14% (inactive).
In the case of `CCN1C(=O)C(O)(CC(=O)c2cc(C)ccc2C)c2ccccc21` (centres undefined), the inhibition was 11.7% (inactive).
With `CCOC(=O)c1cc2n(n1)C(C(F)(F)C(F)(F)F)CC(C)N2` (centres undefined) the inhibition was 15.7% (inactive).
In the case of `O=C(C1CCN(c2nnc(-n3cccc3)s2)CC1)N1CCN(c2cccc(C(F)(F)F)c2)CC1`, the inhibition was -2.18% (inactive).
In the case of `NC(=O)CN(c1ccc(Cl)cc1)S(=O)(=O)c1ccccc1`, the inhibition was -12.5% (inactive).
`COc1ccc(N(CC(=O)N2CCc3ccccc3C2)S(=O)(=O)c2c(C)nn(C)c2C)cc1` was tested, and the inhibition was -0.55% (inactive).
For `O=C(NCc1ccccc1)c1ccc(COCC(F)(F)F)o1`, the inhibition was 11.7% (inactive).
With `CCN1C(=Nc2ccc(Cl)cc2)SC/C1=C\C(=O)OC` the inhibition was 6.44% (inactive).
`COc1ccc(C2CC(c3cccc(C)c3)n3ncnc3N2)cc1` (centres undefined) was tested, and the inhibition was 16.6% (inactive).
In the case of `CC1CCC(NC(=O)CN2C(=O)C3CCCN3c3ncc(Cl)cc32)CC1` (centres undefined), the inhibition was -36.6% (inactive).
With `Cc1cc(N2CCN(C(c3ccccc3)c3ccc(Cl)cc3)CC2)n2ncnc2n1` (centres undefined) the inhibition was 3.46% (inactive).
`O=C(Nc1ccccn1)C1CCN(S(=O)(=O)c2cccs2)CC1` was tested, and the inhibition was 4.65% (inactive).
`COc1ccc(CCNC(=O)CC2Oc3ccc(Cl)cc3NC2=O)cc1OC` (centres undefined) was tested, and the inhibition was -7.5% (inactive).
`CC(=O)Nc1ccc(C(=O)OCCC(C)C)cc1` was tested, and the inhibition was -3.58% (inactive).
In the case of `Cc1nc2ccc(S(=O)(=O)NCC(=O)N(C)Cc3ccco3)cc2s1`, the inhibition was 4.87% (inactive).
For `CNC(=O)c1ccccc1NC(=O)c1cccc(S(=O)(=O)N2CCC(C)CC2)c1`, the inhibition was -7.79% (inactive).
For `CCc1ccc2c(COn3nnc4ccc(S(=O)(=O)N(C)C)cc43)cc(=O)oc2c1`, the inhibition was -1.03% (inactive).
`CCCSCCCNC(=O)CC1Oc2ccccc2NC1=O` (centres undefined) was tested, and the inhibition was 2.3% (inactive).
For `Cc1cccc(Nc2ncnc3nc[nH]c23)c1`, the inhibition was -1.47% (inactive).
`CCOCCCNCc1ccc(OC)c(OC)c1` was tested, and the inhibition was 6.63% (inactive).
`CCOC(=O)C1CCN(C(=O)CN(c2cccc(OC)c2)S(=O)(=O)c2ccccc2)CC1` was tested, and the inhibition was -2.95% (inactive).
With `COc1ccccc1OCCC(=O)OCCN1C(=O)c2ccccc2C1=O` the inhibition was -6.96% (inactive).
With `O=C(Cn1cnc2ccccc2c1=O)N1CCN(Cc2ccccc2)CC1` the inhibition was 15.4% (inactive).
`CC(C)(C)c1ccc(S(=O)(=O)N2CCCCC2C(=O)NCc2ccccn2)cc1` (centres undefined) was tested, and the inhibition was 11% (inactive).
In the case of `CCOc1ccc(NC(=O)CSc2nnc(-c3ccccn3)n2N)cc1`, the inhibition was 6.01% (inactive).
With `Cc1c(NC(=O)C2CCCN(S(=O)(=O)c3cnc[nH]3)C2)c(=O)n(-c2ccccc2)n1C` (centres undefined) the inhibition was 8.93% (inactive).
In the case of `COc1ccc2c(C)cc(SCC(=O)N3CCOCC3)nc2c1`, the inhibition was 8.83% (inactive).
In the case of `Cc1cc(=O)[nH]c(SCC(=O)c2ccc(C(C)C)cc2)n1`, the inhibition was 10.2% (inactive).
In the case of `COC(=O)C1=C(C)n2nnnc2NC1c1cc2ccccc2o1` (centres undefined), the inhibition was 12.9% (inactive).
In the case of `COc1cccc(NC(=O)CN(c2cccc(F)c2)S(C)(=O)=O)c1`, the inhibition was -7.34% (inactive).
In the case of `Cc1cc(C)c(S(=O)(=O)N(C)Cc2cnn(C)c2)c(C)c1`, the inhibition was 7.74% (inactive).
For `Cc1ccc(-c2cc(C(=O)NCc3ccccn3)no2)cc1`, the inhibition was 6.16% (inactive).
`CC1(C)Cc2ccccc2-c2nnc(-c3ccc(O)cc3)n21` was tested, and the inhibition was 5.6% (inactive).
`COc1ccc(C(=O)N2CCN(c3ccc(C)cc3)CC2)cc1OC` was tested, and the inhibition was -3.18% (inactive).
For `CCNC(=O)CC1C(=O)N(c2ccccc2)C(=O)N1CCC(C)C` (centres undefined), the inhibition was 5.24% (inactive).
`COc1ccccc1-n1c(CNC(=O)c2ccco2)nnc1SCC(=O)Nc1nccs1` was tested, and the inhibition was 3.45% (inactive).
In the case of `CCOC(=O)Cn1c(=N)n(Cc2ccccc2)c2ccccc21`, the inhibition was -0.97% (inactive).
For `Cn1c(CN2CCOCC2)nc2cc(NC(=O)c3ccccc3Cl)ccc21`, the inhibition was 10.7% (inactive).
For `Cc1cc(C)n2nc(C(=O)Nc3ccccc3N3CCOCC3)nc2n1`, the inhibition was 15.1% (inactive).
In the case of `CCCn1c(N)c(C(=O)CN2CCN(S(=O)(=O)c3cccs3)CC2)c(=O)[nH]c1=O`, the inhibition was -0.47% (inactive).
In the case of `CCCN(c1ccc(OCC)cc1)c1ncnc2nc[nH]c12`, the inhibition was 16.1% (inactive).
`CC1(C)Cc2c(sc(NC(=O)c3ccco3)c2C#N)CO1` was tested, and the inhibition was 4.29% (inactive).
`CC(=O)c1ccc(OCCCC(=O)n2nnc3ccccc32)cc1` was tested, and the inhibition was 14.1% (inactive).
With `Cc1cc(C(F)(F)F)nc(SCC(=O)Nc2ccccc2)n1` the inhibition was 0.2% (inactive).
For `C=CCSc1nc(C)c(CC(=O)OCCCC)c(=O)[nH]1`, the inhibition was 2.59% (inactive).
With `CCOC(=O)c1oc2c(CN3CCCCC3C)c(O)ccc2c(=O)c1-c1ccc(OC)c(OC)c1` (centres undefined) the inhibition was 15.8% (inactive).
`CC(=O)NC(c1ccccc1)c1nc2ccccc2[nH]1` (centres undefined) was tested, and the inhibition was -1.04% (inactive).
With `CCCn1c(NCc2ccco2)nc2ccccc21` the inhibition was 11.7% (inactive).
In the case of `COc1ccc(CCNc2cc(=O)[nH]c(N)n2)cc1`, the inhibition was 16.4% (inactive).
For `COC(=O)c1ccc(CSc2nc3scc(-c4cccs4)c3c(=O)[nH]2)o1`, the inhibition was 3.74% (inactive).
In the case of `COc1ccc(NC2CCN(C3CC(=O)N(c4ccc(F)c(Cl)c4)C3=O)CC2)cc1` (centres undefined), the inhibition was 4.79% (inactive).
For `COc1ccc(CC(=O)N2CCN=C2SC)cc1`, the inhibition was 7.94% (inactive).
For `O=S(=O)(Nc1ccc2c(c1)oc1ccccc12)N1CCCC1`, the inhibition was -2.32% (inactive).
For `Cc1ccc(S(=O)(=O)/N=C(/Nc2nc(C)cc(C)n2)N2CCOCC2)cc1`, the inhibition was 2.14% (inactive).
With `Cc1nnc(NCc2ccco2)c2ccccc12` the inhibition was 5.7% (inactive).
